Reference: ChEMBL document CHEMBL2218924, “A broad activity screen in support of a chemogenomic map for kinase signalling research and drug discovery” (Biochem J, 2013)

How the values were obtained:
[1] = molecular target: Tyrosine-protein kinase Lck (Homo sapiens) (UniProt P06239); settings: at 10 µM
[2] = molecular target: Tyrosine-protein kinase Lck (Homo sapiens) (UniProt P06239); settings: at 1 µM
[3] = molecular target: Tyrosine-protein kinase Lck (Homo sapiens) (UniProt P06239); settings: at 10 µM; remark: listed apart in the source
[4] = molecular target: Tyrosine-protein kinase Lyn (Homo sapiens) (UniProt P07948); settings: at 1 µM
[5] = molecular target: Tyrosine-protein kinase Lyn (Homo sapiens) (UniProt P07948); settings: at 10 µM
[6] = molecular target: Mitogen-activated protein kinase 3 (Homo sapiens) (UniProt P27361); settings: at 1 µM
[7] = molecular target: Mitogen-activated protein kinase 3 (Homo sapiens) (UniProt P27361); settings: at 10 µM
[8] = molecular target: MAP kinase-activated protein kinase 2 (Homo sapiens) (UniProt P49137); settings: at 1 µM
[9] = molecular target: MAP kinase-activated protein kinase 2 (Homo sapiens) (UniProt P49137); settings: at 10 µM
[10] = molecular target: MAP kinase-activated protein kinase 3 (Homo sapiens) (UniProt Q16644); settings: at 10 µM
[11] = molecular target: Serine/threonine-protein kinase MARK1 (Homo sapiens) (UniProt Q9P0L2); settings: at 1 µM
[12] = molecular target: Serine/threonine-protein kinase MARK1 (Homo sapiens) (UniProt Q9P0L2); settings: at 10 µM
[13] = molecular target: Dual specificity mitogen-activated protein kinase kinase 1 (Homo sapiens) (UniProt Q02750); settings: at 1 µM
[14] = molecular target: Dual specificity mitogen-activated protein kinase kinase 1 (Homo sapiens) (UniProt Q02750); settings: at 10 µM
[15] = molecular target: Maternal embryonic leucine zipper kinase (Homo sapiens) (UniProt Q14680); settings: at 1 µM
[16] = molecular target: Maternal embryonic leucine zipper kinase (Homo sapiens) (UniProt Q14680); settings: at 10 µM
[17] = molecular target: Misshapen-like kinase 1 (Homo sapiens) (UniProt Q8N4C8); settings: at 1 µM
[18] = molecular target: Misshapen-like kinase 1 (Homo sapiens) (UniProt Q8N4C8); settings: at 10 µM
[19] = molecular target: Mitogen-activated protein kinase 1 (Homo sapiens) (UniProt P28482); settings: at 10 µM
[20] = molecular target: Mitogen-activated protein kinase 1 (Homo sapiens) (UniProt P28482); settings: at 1 µM

Sequence of Tyrosine-protein kinase Lyn (Homo sapiens) (P07948 2-512 limits assumed): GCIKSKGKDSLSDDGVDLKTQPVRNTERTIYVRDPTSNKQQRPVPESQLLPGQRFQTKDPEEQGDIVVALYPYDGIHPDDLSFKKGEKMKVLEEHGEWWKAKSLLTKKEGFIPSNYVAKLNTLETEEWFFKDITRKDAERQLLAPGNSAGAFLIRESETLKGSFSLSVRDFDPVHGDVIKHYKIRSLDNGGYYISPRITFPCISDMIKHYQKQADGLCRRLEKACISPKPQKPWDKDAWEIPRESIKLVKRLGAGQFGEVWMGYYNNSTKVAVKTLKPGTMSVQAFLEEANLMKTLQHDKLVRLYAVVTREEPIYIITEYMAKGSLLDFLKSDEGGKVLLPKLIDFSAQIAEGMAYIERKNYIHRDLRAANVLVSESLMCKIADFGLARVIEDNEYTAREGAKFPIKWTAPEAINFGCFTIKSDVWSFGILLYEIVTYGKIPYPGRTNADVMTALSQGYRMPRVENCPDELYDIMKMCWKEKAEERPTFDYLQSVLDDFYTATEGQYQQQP
Sequence of Serine/threonine-protein kinase MARK1 (Homo sapiens) (Q9P0L2 whole entry, looked up): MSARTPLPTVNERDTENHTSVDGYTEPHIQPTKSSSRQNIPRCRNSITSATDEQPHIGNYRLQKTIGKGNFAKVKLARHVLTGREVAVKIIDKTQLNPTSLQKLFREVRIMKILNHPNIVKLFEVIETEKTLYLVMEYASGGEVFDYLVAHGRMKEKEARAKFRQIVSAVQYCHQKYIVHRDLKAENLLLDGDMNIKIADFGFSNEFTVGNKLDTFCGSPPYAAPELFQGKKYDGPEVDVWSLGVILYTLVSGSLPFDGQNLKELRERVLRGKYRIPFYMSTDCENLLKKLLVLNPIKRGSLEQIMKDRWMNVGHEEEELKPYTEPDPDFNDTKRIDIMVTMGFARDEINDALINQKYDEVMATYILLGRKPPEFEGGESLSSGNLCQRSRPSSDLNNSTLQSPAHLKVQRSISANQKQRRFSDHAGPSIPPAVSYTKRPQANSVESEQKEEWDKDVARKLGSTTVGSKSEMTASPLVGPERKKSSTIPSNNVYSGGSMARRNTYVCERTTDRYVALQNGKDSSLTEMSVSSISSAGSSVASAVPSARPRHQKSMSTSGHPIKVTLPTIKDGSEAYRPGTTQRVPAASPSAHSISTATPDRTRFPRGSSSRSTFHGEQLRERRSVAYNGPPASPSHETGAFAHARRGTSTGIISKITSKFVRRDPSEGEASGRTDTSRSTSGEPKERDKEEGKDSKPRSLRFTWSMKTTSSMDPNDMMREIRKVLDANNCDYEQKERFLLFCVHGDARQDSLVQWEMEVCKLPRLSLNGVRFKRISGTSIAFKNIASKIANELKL
Sequence of Dual specificity mitogen-activated protein kinase kinase 1 (Homo sapiens) (Q02750 whole entry): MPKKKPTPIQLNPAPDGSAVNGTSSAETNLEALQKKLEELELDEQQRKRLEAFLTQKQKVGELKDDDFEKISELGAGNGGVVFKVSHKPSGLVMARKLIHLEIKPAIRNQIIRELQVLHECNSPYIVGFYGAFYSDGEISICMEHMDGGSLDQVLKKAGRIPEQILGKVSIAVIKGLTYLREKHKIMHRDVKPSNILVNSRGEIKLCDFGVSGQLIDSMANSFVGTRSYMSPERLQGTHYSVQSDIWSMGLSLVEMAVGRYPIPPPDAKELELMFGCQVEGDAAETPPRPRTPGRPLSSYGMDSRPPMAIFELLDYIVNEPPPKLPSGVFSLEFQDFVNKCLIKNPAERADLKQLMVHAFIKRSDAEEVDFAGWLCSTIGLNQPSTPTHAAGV
Sequence of Mitogen-activated protein kinase 3 (Homo sapiens) (P27361 whole entry): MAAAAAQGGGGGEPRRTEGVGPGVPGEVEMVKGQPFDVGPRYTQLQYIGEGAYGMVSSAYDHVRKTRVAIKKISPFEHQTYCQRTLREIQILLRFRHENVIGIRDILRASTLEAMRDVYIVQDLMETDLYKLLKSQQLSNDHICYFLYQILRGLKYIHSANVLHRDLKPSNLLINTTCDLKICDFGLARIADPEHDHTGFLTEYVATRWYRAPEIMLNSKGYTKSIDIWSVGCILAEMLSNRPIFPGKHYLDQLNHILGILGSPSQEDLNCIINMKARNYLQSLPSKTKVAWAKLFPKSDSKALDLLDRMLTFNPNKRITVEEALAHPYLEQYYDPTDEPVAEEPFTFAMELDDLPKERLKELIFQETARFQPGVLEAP
Sequence of Maternal embryonic leucine zipper kinase (Homo sapiens) (Q14680 whole entry, looked up): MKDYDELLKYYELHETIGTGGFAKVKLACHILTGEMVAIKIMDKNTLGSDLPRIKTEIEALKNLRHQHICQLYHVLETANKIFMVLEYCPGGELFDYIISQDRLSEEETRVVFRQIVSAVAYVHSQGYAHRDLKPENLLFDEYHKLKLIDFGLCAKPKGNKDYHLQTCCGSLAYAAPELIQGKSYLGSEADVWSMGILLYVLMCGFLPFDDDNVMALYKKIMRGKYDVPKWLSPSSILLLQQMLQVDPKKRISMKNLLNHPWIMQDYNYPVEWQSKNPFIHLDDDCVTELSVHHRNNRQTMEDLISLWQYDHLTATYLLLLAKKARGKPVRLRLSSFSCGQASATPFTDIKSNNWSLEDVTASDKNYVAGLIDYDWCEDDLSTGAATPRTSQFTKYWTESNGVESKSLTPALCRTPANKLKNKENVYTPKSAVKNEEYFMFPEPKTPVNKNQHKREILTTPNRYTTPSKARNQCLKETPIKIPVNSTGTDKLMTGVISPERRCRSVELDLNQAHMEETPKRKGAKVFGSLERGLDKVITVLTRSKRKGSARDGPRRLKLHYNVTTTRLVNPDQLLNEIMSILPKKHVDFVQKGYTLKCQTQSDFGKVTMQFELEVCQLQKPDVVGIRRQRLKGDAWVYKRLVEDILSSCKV
Sequence of MAP kinase-activated protein kinase 3 (Homo sapiens) (Q16644 whole entry, looked up): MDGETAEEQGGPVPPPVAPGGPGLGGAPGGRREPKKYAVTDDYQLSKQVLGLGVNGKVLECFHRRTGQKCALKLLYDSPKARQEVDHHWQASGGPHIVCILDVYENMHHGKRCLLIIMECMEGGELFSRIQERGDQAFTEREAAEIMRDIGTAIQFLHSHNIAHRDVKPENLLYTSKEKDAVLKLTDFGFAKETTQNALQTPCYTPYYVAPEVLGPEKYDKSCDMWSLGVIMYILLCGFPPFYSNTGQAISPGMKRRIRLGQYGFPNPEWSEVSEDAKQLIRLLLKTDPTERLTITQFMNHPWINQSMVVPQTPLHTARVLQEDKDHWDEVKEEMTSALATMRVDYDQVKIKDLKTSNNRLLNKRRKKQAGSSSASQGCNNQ
Sequence of Mitogen-activated protein kinase 1 (Homo sapiens) (P28482 whole entry): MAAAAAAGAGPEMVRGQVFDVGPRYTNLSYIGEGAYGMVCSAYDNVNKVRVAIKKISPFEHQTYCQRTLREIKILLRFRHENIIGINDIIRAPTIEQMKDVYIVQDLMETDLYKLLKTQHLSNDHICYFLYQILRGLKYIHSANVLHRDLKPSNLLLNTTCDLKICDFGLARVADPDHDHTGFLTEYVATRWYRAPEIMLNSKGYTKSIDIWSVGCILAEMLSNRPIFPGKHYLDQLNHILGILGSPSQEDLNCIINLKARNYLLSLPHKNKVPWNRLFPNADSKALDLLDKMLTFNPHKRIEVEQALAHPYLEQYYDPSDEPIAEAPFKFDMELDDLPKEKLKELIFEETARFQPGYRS
Sequence of Tyrosine-protein kinase Lck (Homo sapiens) (P06239 2-509 limits assumed): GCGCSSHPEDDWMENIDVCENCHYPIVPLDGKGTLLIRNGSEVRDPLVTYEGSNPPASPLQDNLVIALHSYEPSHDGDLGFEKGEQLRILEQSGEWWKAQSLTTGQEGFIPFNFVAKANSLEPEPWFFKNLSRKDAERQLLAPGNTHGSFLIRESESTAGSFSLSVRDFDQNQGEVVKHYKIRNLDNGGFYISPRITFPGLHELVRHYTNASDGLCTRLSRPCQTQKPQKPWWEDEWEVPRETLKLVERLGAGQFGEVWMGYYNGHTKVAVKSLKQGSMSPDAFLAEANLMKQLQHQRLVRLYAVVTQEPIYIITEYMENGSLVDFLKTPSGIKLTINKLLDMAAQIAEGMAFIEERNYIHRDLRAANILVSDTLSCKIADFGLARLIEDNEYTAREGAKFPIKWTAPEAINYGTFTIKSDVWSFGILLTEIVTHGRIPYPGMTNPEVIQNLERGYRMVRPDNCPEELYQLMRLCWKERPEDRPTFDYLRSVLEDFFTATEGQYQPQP
Sequence of MAP kinase-activated protein kinase 2 (Homo sapiens) (P49137 whole entry, looked up): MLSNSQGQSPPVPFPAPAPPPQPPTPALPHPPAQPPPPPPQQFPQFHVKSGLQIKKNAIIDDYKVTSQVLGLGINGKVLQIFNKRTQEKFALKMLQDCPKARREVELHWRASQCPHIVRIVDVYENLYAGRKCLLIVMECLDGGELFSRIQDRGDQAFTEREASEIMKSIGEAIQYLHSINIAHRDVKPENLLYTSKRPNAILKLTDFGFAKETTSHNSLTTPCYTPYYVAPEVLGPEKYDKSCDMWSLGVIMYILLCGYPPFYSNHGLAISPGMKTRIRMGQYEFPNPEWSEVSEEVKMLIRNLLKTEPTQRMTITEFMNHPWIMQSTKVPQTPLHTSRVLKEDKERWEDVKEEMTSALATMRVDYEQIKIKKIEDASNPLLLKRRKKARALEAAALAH

SMILES	residual activity [1]	residual activity [2]	residual activity [3]	residual activity [4]	residual activity [5]	residual activity [6]	residual activity [7]	residual activity [8]	residual activity [9]	residual activity [10]	residual activity [11]	residual activity [12]	residual activity [13]	residual activity [14]	residual activity [15]	residual activity [16]	residual activity [17]	residual activity [18]	residual activity [19]	residual activity [20]
O=C1Nc2ccc(Cl)cc2/C1=C/c1cc(Cl)c(O)c(Cl)c1	53%	74%	51%	81%	23%	76%	70%	67%	71%	61%	69%	35%	99%	49%	60%	46%	35%	35%		
O=C1C(Cl)=C(N2C(=O)CCC2=O)C(=O)c2ccccc21	99%		93%	87%	84%	102%	91%	69%	87%	100%	82%	81%		67%		70%				
CC(C)c1nn(-c2c(Cl)cccc2Cl)c2nc(Cc3ccc(OCCO)cc3)[nH]c(=O)c12	85%		88%	81%	36%	94%	73%	80%	89%	91%	80%	47%	82%		65%	67%	97%	93%	89%	
COc1cc2nccc(Oc3ccc(NC(=S)NC(=O)c4ccccc4C)cc3)c2cc1OC	-1%	0%	0%	0%	0%	83%	82%	73%	66%	56%	81%	75%	86%	68%	98%	84%	77%	69%	87%	93%
O=C(NC(NC(=S)Nc1ccc(F)c([N+](=O)[O-])c1)C(Cl)(Cl)Cl)C(c1ccccc1)c1ccccc1 (centres undefined)	55%	86%	74%	89%	66%	82%	82%	90%	78%		96%	80%			76%	76%				
NCCNc1ncc(C(N)=O)c(Nc2cccc(C(F)(F)F)c2)n1	37%	82%	29%	27%	3%	72%	40%		49%	72%	72%	30%	73%	25%					43%	
O=c1c(-c2ccc(F)cc2)c(-c2ccncc2)[nH]n1-c1ccc(Cl)cc1				75%	38%		66%							102%				55%		122%
O=C1NC(=O)C(c2cn(CCCO)c3ncccc23)=C1c1cnccn1				78%	70%			93%	93%	100%	81%	79%			78%	68%				
O=C1Cc2c([nH]c3ccc(Br)cc23)-c2ccccc2N1				10%	1%					89%	51%	12%		82%	89%	68%				
NC(=O)c1cccc(-c2cc(Nc3ccc(OC(F)(F)F)cc3)ncn2)c1		92%	91%	97%	82%										74%	75%				
Cn1sc(=O)n(Cc2ccccc2)c1=O				82%	92%	83%	92%	72%	93%		76%	70%	96%		88%	65%	96%	91%	92%	95%
O=S(=O)(c1cccc2cnccc12)N1CCCNCC1				83%											75%	16%			80%	
CCN1/C(=C/C(C)=O)Sc2ccc(OC)cc21				49%	37%						67%	65%								
O=S(=O)(NCCNC/C=C/c1ccc(Br)cc1)c1cccc2cnccc12					49%		70%				76%	37%			45%	9%		75%		
O=C1Cc2c([nH]c3ccc([N+](=O)[O-])cc23)-c2ccccc2N1		76%	45%	6%	5%			69%	50%	53%	34%	28%	103%	129%	81%	64%	60%	36%		109%
Fc1ccc(-c2nc3n(c2-c2ccncc2)CCS3)cc1			75%	98%	74%	138%	92%			100%					89%	82%	96%	67%		
Cc1cc(C)c(/C=C2\C(=O)Nc3ccccc32)[nH]1				46%	8%			100%	103%	101%	65%	20%	41%	31%			71%	58%	101%	98%
CN([C@@H](Cc1ccc(OS(=O)(=O)c2cccc3cnccc23)cc1)C(=O)N1CCN(c2ccccc2)CC1)S(=O)(=O)c1cccc2cnccc12		113%		78%	59%					78%	99%	98%								
